Out of some 420,000 compounds screened, about 50,000 (12%) were called active. Another 26% or so got no clear call; they are omitted. The list comes from a sample in which actives are over-represented; it also holds similar structures and randomly drawn compounds. Values without a mark were called inactive. Calls come from the whole dose curve; as a rule, active = well fitted inhibition curve with a large enough effect; inconclusive = small, poorly fitted or top-dose-only effect; inactive = flat fitted curve, though single readings scatter.
% is set by controls: 0 for no effect and ±100 for the full control effect; potency is the fitted concentration of half-maximal effect.

This experiment in a line: qHTS for Inhibitors of human tyrosyl-DNA phosphodiesterase 1 (TDP1): qHTS in cells in presence of CPT. Note: nearly all actives have a fitted effect of over 55% in size. The settings on record: chicken DT40 Tdp1-/-;hTDP1 cells + 20 nM CPT, ATP luminescence, 48 h; series mostly up to 46.2 µM; activity change, negative = growth inhibition: at the top concentration. Put shortly:
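Chicken DT40 Tdp1-/- cells complemented with human TDP1, 400 cells/well, exposed to compounds plus 20 nM camptothecin for at least 48 h at 37 C; viability read as ATP content by CellTiter-Glo luminescence.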
A general note: In qHTS, concentration-response curves come from the screen itself.
In the case of `CN(C)CCOc1cccc(Br)c1`, the “activity change, negative = growth inhibition” value was 3.6%. Same read-out and setting: the figure for `CCOC(=O)c1sc(NC(=O)CSc2nnc(-c3ccco3)o2)c(C(=O)OCC)c1C` is -25.3%. As for `C=C1C=C(C(F)F)n2ncc(C(=O)NCCc3ccccc3OC)c2N1`, the Potency is 15.8 µM (active). As for `CN(C)C(CNC(=O)c1cccc(S(=O)(=O)Nc2ccc(Br)cc2)c1)c1ccco1` (centres undefined), the “activity change, negative = growth inhibition” value was 4.66%. Consider `O=C(Nc1cccc(C(F)(F)F)c1)c1ccc(N2CCNCC2)c([N+](=O)[O-])c1`, for which the Potency was 14.6 µM (active).

Consider `Cc1cccc(N(Cc2ccccc2)C(=O)c2cc(S(=O)(=O)N3CCOCC3)ccc2F)c1`, for which the Potency is 18.4 µM (active). On to `CCn1cc(/C=C2/SC(=S)NC2=O)c(C)n1`, for which the “activity change, negative = growth inhibition” value was -18%. The same measure, in the same setting: the figure for `O=C(NC1CCCC1)c1ccc(Br)s1` is -20.1%. On the same count and under the same terms, in the case of `Cc1cc(C(=O)COC(=O)CNC(=O)c2ccc(F)cc2)c(C)n1Cc1ccco1` it was -1.26%. With `CCOC(=O)/C=C/C(=O)OCC(=O)NC(c1ccccc1)c1ccccc1`, the Potency was 5.8 µM (active). Consider `CC(=O)c1cccc(NC(=O)C2CCCN(S(=O)(=O)c3cccc4nonc34)C2)c1` (centres undefined), for which the “activity change, negative = growth inhibition” value was -20.4%.

In the case of `COc1cc2nnn(-c3ccncc3)c2cc1OC`, the “activity change, negative = growth inhibition” value is 1.19%. Still for that read-out and setting: in the case of `Cc1ccc(CSc2nc(-c3ccccc3)c(C#N)c(=O)[nH]2)cc1` it was 4.01%; in that of `Cc1ccccc1S(=O)(=O)NC(=O)C1(C)CCN1C(=O)Cc1ccc(Cl)cc1Cl` (centres undefined), -20.6%. Same read-out and setting: the figure for `COc1cc(NC(=O)c2nn(-c3ccc(C)cc3)c(=O)c3c2c2ccccc2n3C)cc(OC)c1OC` is -3.89%; for `CC(=O)NC(=S)Nc1ccc(NC(=O)c2cccnc2)cc1` it is 13.6%. As to `O=C(Nc1ccccc1-c1nnn(CC(=O)N2CCN(c3ccccc3)CC2)n1)c1cccs1`, the Potency was 14.6 µM (active). In the case of `Cc1ccc(S(=O)(=O)Nc2ccccc2CNc2c(C)n(C)n(-c3ccccc3)c2=O)cc1`, the “activity change, negative = growth inhibition” value is 0.158%. In the case of `O=C(Nn1c(-c2ccc(Cl)cc2)nc2ccccc2c1=O)c1cccnc1Cl`, the “activity change, negative = growth inhibition” value is 4.95%. The same measure, in the same setting: in the case of `O=C(Nc1ccccc1N1CCOCC1)c1ccncc1` it was -1.96%. Same read-out and setting: the figure for `CCn1c(SCc2cccc(C(=O)O)c2)nnc1-c1ccc(Cl)cc1` is 4.66%. For the compound `COc1ccc2oc(=O)cc(CN3CCOCC3)c2c1`, the “activity change, negative = growth inhibition” value is -16.2%. As to `CCOC(=O)c1c(NC(=O)CSc2nnc(C)c(=O)[nH]2)sc2c1CCC2`, the “activity change, negative = growth inhibition” value is -7.67%. The same measure, in the same setting: the figure for `COc1ccc(CNC(=O)C(NS(=O)(=O)c2cccc3nsnc23)C(C)C)cc1` (centres undefined) is 7.46%; for `COCCN1C(=O)C(=O)/C(=C(/O)c2ccc(S(=O)(=O)N3CCCCC3)cc2)C1c1ccc(OC)c(OC)c1` (centres undefined) it is 5.68%. The same measure, in the same setting: in the case of `Cc1c(Cl)cccc1NC(=O)[C@@]1(CC(=O)O)CC(/C=C/c2ccccc2)=NO1` it was 3.33%; in that of `CCOC(=O)C1C(c2ccc(OC)c(OC)c2)c2c([nH][nH]c2=O)CC1(C)O` (centres undefined), -6.37%. Regarding `CC(=O)OC(COc1ccc(F)cc1)Cn1cnc2ccccc21` (centres undefined), the “activity change, negative = growth inhibition” value is -18.6%. On to `Cc1ccc(Cl)c(OCC(=O)N2CCc3ccccc3C2)c1`, for which the “activity change, negative = growth inhibition” value was 4.91%. Same read-out and setting: in the case of `Cc1ccc(NC(=O)CSCC(=O)Nc2sccc2C#N)cc1` it was 2.86%. On the same count and under the same terms, in the case of `COc1ccc(Cn2c(=O)cc(C)[nH]c2=S)cc1` it was 5.33%. Take `Fc1ccc(-c2csc(-c3ccc(C4SCCS4)cc3)n2)cc1F`: the “activity change, negative = growth inhibition” value is -15.4%. As to `CCOC(=O)c1c(C)[nH]c(C2=NNC(=NC(C)COC)SC2)c1C` (centres undefined), the Potency is 20.6 µM (active).

For `CCc1c(Nc2ccccc2C)nc(N)[nH]c1=O`, the “activity change, negative = growth inhibition” value is 3.46%. As to `CCn1c(CNC(=O)c2ccc(OC)c(OC)c2)nnc1SCC(=O)Nc1ccccc1`, the “activity change, negative = growth inhibition” value was 12.4%. Same read-out and setting: the figure for `CC1CC(C)CN(CCCNC(=O)c2csc3c2CCCCC3)C1` (centres undefined) is -30%; for `CC(C)[C@@H]1NC(=O)c2cc([N+](=O)[O-])cc(I)c2NCCC[C@@H](C(=O)NC(CC(=O)O)C(N)=O)NC(=O)[C@H](CO)NC1=O` (some centres undefined) it is -22.2%; for `COc1ccc2oc(C(=O)NCC(Cc3ccccc3)N(C)C)c(C)c2c1` (centres undefined) it is -53.9%. Same read-out and setting: in the case of `O=C1C2C3C=CC(C3)C2C(=O)N1c1ccc(S(=O)(=O)Nc2nccs2)cc1` (centres undefined) it was -8.65%; in that of `CCOC(=O)c1ccc(NC(=O)Cn2c(=O)n(-c3ccc(C)cc3)c(=O)c3c2cnn3C)cc1`, -19.4%. The same measure, in the same setting: the figure for `O=C(NCCCn1ccnc1)C1CCCN(S(=O)(=O)c2cc(Cl)ccc2Cl)C1` (centres undefined) is -12.4%. As to `Cc1ccc(NC(=O)Cn2c(=O)n(-c3ccccc3)c(=O)c3c4c(sc32)CCCC4)cc1`, the Potency is 14.6 µM (active). On to `COc1ccc(-c2csc(NC3OC(=O)c4ccccc43)n2)cc1` (centres undefined), for which the Potency is 11.6 µM (active). In the case of `COc1ccc(C(CNC(=O)COc2ccccc2OC)N2CCCCC2)cc1` (centres undefined), the “activity change, negative = growth inhibition” value was -14.9%. For `Cc1sc2nc(SCC(N)=O)n(C)c(=O)c2c1C`, the “activity change, negative = growth inhibition” value is -16.3%. For the compound `O=C(Nc1ccc(OC(F)(F)F)cc1)c1cc2c(=O)n3ccccc3nc2s1`, the “activity change, negative = growth inhibition” value is -20.7%. Still for that read-out and setting: the figure for `COC(C)C(C(=O)OCC1=CCN2CC[C@H](O)[C@@H]12)C(C)C` (some centres undefined) is -27.6% [at 9.04 µM]; for `Cc1ccc(C)n1NC(=O)c1ccc([N+](=O)[O-])cc1` it is 14.1%. Still for that read-out and setting: in the case of `Cc1cccc(N2CCN(C(=O)c3ccc(Nc4nc5ccccc5n5nnnc45)cc3)CC2)c1C` it was 31.6%; in that of `Cc1ccc(NC(=O)CN2C(=O)NC(C)(c3ccc(Cl)cc3)C2=O)c(Br)c1` (centres undefined), -19.5%; in that of `CCCCC12CN3CC(C)(CN(C1)C3c1ccc(O)c(OC)c1)C2=O` (centres undefined), -2.88%. Still for that read-out and setting: the figure for `CCCC(=O)n1nc(NCc2ccc(OC)cc2)nc1NCc1ccc(OC)cc1` is -3.08%.

As for `Cc1ccc2nnn(Cc3cccc(C(C)(C)C)c3O)c2c1`, the Potency is 20.6 µM (active).

For the compound `CCc1ccc(CNC(=O)c2cc3cc4ccc(OC)cc4nc3o2)cc1`, the “activity change, negative = growth inhibition” value is 1.41%.

(Values after PubChem BioAssay AID686979 (National Center for Advancing Translational Sciences (NCATS), 2013).)
